One molecule from PubChem BioAssay AID2284084 (EPA ToxCast) can be followed below.

Active and inactive are the calls of the source. The calls were made as follows: active = hit-call score of the fitted dose curve at least 0.9, where 1 is the maximum; inactive = score below 0.9.

human CK1alpha CK1 Kinase, CSNK1A1 (gene 1452), sequence (P48729 whole entry, looked up): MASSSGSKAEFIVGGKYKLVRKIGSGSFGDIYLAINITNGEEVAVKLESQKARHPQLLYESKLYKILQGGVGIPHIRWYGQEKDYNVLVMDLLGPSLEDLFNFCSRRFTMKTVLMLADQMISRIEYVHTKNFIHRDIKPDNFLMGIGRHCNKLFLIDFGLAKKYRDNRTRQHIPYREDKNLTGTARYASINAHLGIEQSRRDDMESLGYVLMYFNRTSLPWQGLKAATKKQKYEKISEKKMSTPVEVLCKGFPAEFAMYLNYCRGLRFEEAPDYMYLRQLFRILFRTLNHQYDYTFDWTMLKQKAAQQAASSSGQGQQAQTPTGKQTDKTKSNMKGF

For the assay, the target named is human CK1alpha CK1 Kinase, CSNK1A1 (gene 1452) (UniProt P48729). In words: ERF_TW_ENZ_hCSNK1A1: Eurofins (ERF) Enzymatic Radiometric [10 uM ATP] Assay for human CK1alpha CK1 Kinase. How it is done:
ERF_TW_ENZ_hCSNK1A1 is a biochemical, single-readout assay that uses extracted gene-proteins in a cell-free assay. Measurements were taken 0.5 hour after chemical dosing in a 96-well plate. See CK1alpha Human CK1 Kinase Enzymatic Radiometric Assay [10 uM ATP], Panlabs.ERF_TW_ENZ_hCSNK1A1 is an assay component calculated from the ERF_TW_ENZ_hCSNK1A1 assay. It is designed to measure enzyme activity using a type of enzyme reporter as detected by scintillation counting with radiometry technology.Data from the assay component ERF_TW_ENZ_hCSNK1A1 was analyzed at the assay endpoint, ERF_TW_ENZ_hCSNK1A1, in the positive analysis fitting direction relative to DMSO as the negative control and baseline of activity. Using a type of enzyme reporter, loss-of-signal activity can be used to understand changes in enzymatic activity as they relate to gene CSNK1A1. To generalize the intended target to other relatable targets, this assay endpoint is annotated to the kinase intended target family, where the subfamily is serine/threonine kinase.
CK1alpha (h) is incubated for 120 minutes at room temperature, with KRRRALS(p)VASLPGL (SP15) as substrate, and PP1 Analog II. 1NM-PP1 as control inhibitor. Test Sample Requirements: Compound should be supplied in 100%DMSO. We require a stock solution at a concentration of at least 50x higher than the Final Assay Concentration of your cpd. […]
Regarding `O=C(/C=C/c1ccc(O)cc1)CC(=O)/C=C/c1ccc(O)cc1`, the AC50 was 872 nM (active).

By AC50 is commonly meant the concentration at which the activity in the assay is half-maximal.
